# Only a selection was taken, and hits are over-represented in it overall.
# 15-hLO inh: qHTS Assay for Inhibitors of 15-hLO (15-human lipoxygenase); Polyunsaturated fatty acid lipoxygenase ALOX15 (Homo sapiens), P16050; 74,000 compounds, 1.4% hits; purified 15hLO-1, xylenol orange hydroperoxide absorbance; Potency, µM (doses to about 57.1 µM), for the others: top-dose activity change, negative = inhibition, actives largely listed as inhibitors; also: % is scaled to controls: 0 for no effect and ±100 for the full control effect; nearly all actives have a fitted effect of over 55% in size
#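 Readout: Fe(III)-xylenol orange absorbance, 573-to-405 nm ratio as reaction progress. Enzyme 40 nM purified human 15hLO-1, substrate 50 uM arachidonic acid, 6 min RT after 15 min compound preincubation; Hepes pH 7.5 buffer with Triton X-100.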
# Ub-GFP proteasome: Ubiquitin-GFP Assay. Ubiquitin-GFP reporter cells, proteasome inhibition, GFP fluorescence; response scale: untreated = 0%, 10 µM MG-132 = 100%. Potency, µM (series often up to 45.9 µM), without a hit: at the highest dose activation (GFP accumulation), most hits filed as activators. 67,000 tested, under 10 active. AID 526, 2006; active = well fitted activation curve with a large enough effect, not every such curve was filed as active; inconclusive = small, poorly fitted or top-dose-only effect, or another doubt; inactive = no such curve, though single readings can be large or run the other way
#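 U2OS Ub(G76V)-GFP reporter; O/N plating, 0.5% FBS; cpd 46 uM–2.9 nM, 4 h, 37 °C; GFP+ cell count, 488/515 nm; norm. to basal vs 10 uM MG-132; CRC fit.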
# ALOX15B inhib: qHTS Assay for Inhibitors of 15-hLO-2 (15-human lipoxygenase 2); purified 15hLO-2, xylenol orange hydroperoxide absorbance; Potency, µM (highest dose often 57.1 µM), inactives show at the top dose activity change, negative = inhibition, usual class: inhibitors; 110,000 compounds, 0.56% hits; also: % is scaled to controls: 0 for no effect and ±100 for the full control effect; nearly all actives have a fitted effect of over 60% in size
#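 Screening format was qHTS against 50 nM purified 15hLO-2 in Hepes pH 7.5 with detergent. Activity follows hydroperoxide formation from 45 uM arachidonic acid, measured as 573:405 nm absorbance ratio of the ferric-xylenol orange complex.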
# USP2a inhib: qHTS Assay for Inhibitors of Ubiquitin-specific Protease USP2a; 60,000 compounds, 0.1% hits; AID 927, 2007; Potency, µM (doses to about 38.3 µM), inactives show at the highest dose activity change, negative = inhibition, usual class: inhibitors; USP2a enzymatic assay, qHTS inhibition; also: nearly all actives have a fitted effect of over 60% in size
#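 Inhibition is measured in a cell-free coupled assay with 20 nM USP2 core, 20 nM Ub-PLA2 and 20 uM NBD C6-HPC, 2.5 h incubation. Activity normalized to NEM control.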
# Caspase-1 inhib: qHTS Assay for Allosteric/Competitive Inhibitors of Caspase-1. Caspase-1 enzyme, Ac-WEHD-AFC fluorogenic rate. Potency, µM (titrated, usually from 57.5 µM), for inactives: at the highest dose activity change, negative = inhibition, actives largely listed as inhibitors. 75,000 compounds, 0.03% hits;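 also: plate controls were vehicle for no effect and no substrate for full effect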
# Casp7 inh: qHTS Assay for Allosteric/Competitive Inhibitors of Caspase-7 | recombinant caspase-7, Ac-DEVD-AFC fluorescence rate | Potency, µM (doses to about 57.5 µM), for the others: at the highest dose activity change, negative = inhibition, most hits filed as inhibitors | 75,000 compounds, 0.02% hits | AID 889, 2007; active = well fitted inhibition curve with a large enough effect in the main read-out, with a control signal flat, not every such curve was filed as active; inconclusive = small, poorly fitted or top-dose-only effect, or a change in a side signal; also: % of control where 0% means no effect
# Numbers without * were called inactive; ? = inconclusive; · = no result given; [ ] = another dose, or the depositor's remark. Unless noted, calls follow the shape of the dose curve; as a rule, active = well fitted curve in the direction sought with a large enough effect; inconclusive = small, poorly fitted or top-dose-only effect, or another doubt; inactive = no such curve, though single readings can be large; an effect the other way counts as inactive or inconclusive. Potency is read from the fitted curve at half-maximal effect.
SMILES,15-hLO inh,Ub-GFP proteasome,ALOX15B inhib,USP2a inhib,Caspase-1 inhib,Casp7 inh
CCCCCCNC(=O)Nc1ccc(S(=O)(=O)Nc2ccc(CCNC[C@H](O)COc3ccc(O)cc3)cc2)cc1,7.9µM*,·,-5%,·,0%,-4%
CCOC(=O)c1c(C)oc2c1c1c(c3ccccc32)OCN(Cc2cccnc2)C1,2µM*,11%,15%,21%,-17%,-18%
CCC(C)c1ccc(O)c(N)c1 (configuration not stated),13µM*,-4%,?,36%,0%,0%
COc1ccc(CCn2c(-c3ccco3)nc3ccccc3c2=O)cc1OC,4µM*,23%[9.17 µM],3%[2.29 µM],39%[7.66 µM],1%,0%
c1ccc(CNc2cc(-c3ccoc3)ncn2)cc1,8%,-1%,49%,193%,-6%,-17%
C[C@@]12C[C@H](O)[C@@H]3[C@H](CCC4=CC(=O)CC[C@]43C)[C@H]1CC[C@@H]2c1csc(N)n1,6%[11.4 µM],13%[9.17 µM],-3%[11.4 µM],·,1%[11.5 µM],-3%[11.5 µM]
Oc1c(Cl)cc(Cl)c2c1NCCC2,1.6µM*,2%,5µM*,29%,-4%,1%
CCC=O,0%,·,-4%,·,-1%,0%
Cc1ccc(NC2c3ncccc3C(=O)N2c2ccccc2C)cc1C (configuration not stated),25µM*,-3%,?,-13%,-4%,-6%
CC[C@H](C)[C@@H]1O[C@]2(CC[C@@H]1C)C[C@H]1C[C@H](CC=C(C)[C@@H](O[C@H]3C[C@H](OC)[C@H](O[C@H]4C[C@H](OC)[C@H](O)[C@H](C)O4)[C@H](C)O3)[C@@H](C)C=CC=C3CO[C@@H]4[C@@H](O)C(C)=C[C@H](C(=O)O1)[C@@]34O)O2,-11%,-5%,-8%,22%,-3%,-6%
CN1CCN(c2nc3c(c(=O)n(C)c(=O)n3C)n2CCSc2nc3ccccc3s2)CC1,1.6µM*,-9%,·,·,2%,1%
CCOC(=O)c1ccc(-n2c(=S)sc3c(=O)[nH]c(C)nc32)cc1,10µM*,-7%,-19%,-4%,0%,0%
COC(=O)CCc1c(C)c(C(=O)c2ccco2)c2ccccn12,7.9µM*,-2%,-18%,-4%,·,·
CCOC(=O)c1c(C)nc2sccn12,5%,14%,0%,0%,-1%,1%
CCOC(=O)c1ccc(NCc2ccc3c(c2)OCO3)cc1,?,-11%,4%,13µM*,-3%,-5%
COc1ccc(OC)c(C2CC(=O)N3CN(c4ccccc4)CSC3=C2C#N)c1 (configuration not stated),?,6%,10µM*,·,-2%,-3%
CCCCCCCCCCCCCCCC(=O)NCCc1ccc(O)c(O)c1,-5%,·,-9%,·,1%,-2%
CC(C)=CCCC(C)N(C=O)C(C)CCC=C(C)C (configuration not stated),7.9µM*,7%,·,-14%,0%,0%
Cc1ccc(O)c(N=Nc2ccccc2)n1,13µM*,2%,?,-1%,3%,1%
CCOC(=O)NC1(NC(C)C)Oc2ccccc2O1,·,·,-17%,·,·,·
C=C(CO)[C@H]1Cc2c(ccc3c(=O)c4c(oc23)COc2cc(OC)c(OC)cc2-4)O1,·,3%,·,·,·,·
CCCCCCCCCCCCCCCCOC[C@@H](COCC(F)(F)F)OP(=O)(O)OCO,·,-8%,·,·,·,·
CC(=O)Nc1cccc(C(=O)Oc2cccc(C)c2)c1O,16µM*,5%,0%,16%,-2%,1%
CCOc1cc(C2CC(=O)N3CN(C4CCCCC4)CSC3=C2C#N)ccc1O (configuration not stated),?,-6%,?,·,-2%,-4%

# Screening results from PubChem.
